rCAG RNA binder = binders of r(CAG) RNA repeats, primary screen, biochemical, fluorescence. r(CAG) RNA repeat, TO-PRO-1 dye displacement fluorescence. inhibition, % at 3 µM. 1.3% of 370,000 active. AID 651821, 2012;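 active means inhibition above the plate cutoff, the mean of all test compounds on that plate plus 3 SD, cut at about 35% in these data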;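 further: 0% = DMSO alone and 100% = 100 µM mitoxantrone as full dye displacement; higher means more dye released from RNA so lower well fluorescence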
FAS TE block = FAS thioesterase domain inhibitors, primary screen, biochemical, fluorescence intensity, uHTS; Fatty acid synthase (Homo sapiens), P49327; inhibition, % at 15 µM; recombinant FAS-TE, OMFH fluorogenic substrate, fluorescence endpoint; 0.67% of 360,000 active;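 active means compounds whose normalised, plate-corrected inhibition of enzyme fluorescence in the single-dose primary screen is 50% or more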;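 further: 0% = DMSO with enzyme and 100% = substrate without enzyme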
NadD inh = inhibitors of S. aureus NadD, primary screen, biochemical, colorimetric, uHTS | purified NadD enzyme, colorimetric absorbance read-out | inhibition, % at 20 µM | 0.78% of 360,000 active | AID 602399, 2012 | Nicotinate-nucleotide adenylyltransferase NadD (Staphylococcus aureus N315); in the data active means inhibition above about 26%
GRIN3A LBD mod = binders of NR3A ligand-binding domain, primary screen, biophysical, differential scanning fluorimetry, uHTS. Glutamate receptor ionotropic, NMDA 3A (GRIN3A) ligand-binding domain. NR3A LBD differential scanning fluorimetry, Tm shift; 0% = protein alone, 100% = glycine-bound protein. Tm shift relative to glycine control, % at 25 µM. 2.5% of 340,000 active. AID 1259313, 2017;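 active means melting temperature shift of at least 10% of the positive control shift, at one fixed dose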
The depositor's hits bear a star; . = not tested or not shown; ! = a repeat was not active. Sampled rows, rich in hits. Any-hit rate of the full collection: about 4.3%.

SMILES	rCAG RNA binder	FAS TE block	NadD inh	GRIN3A LBD mod
COc1ccc2c(c1)Cc1sc(NC(=O)c3ccccc3)nc1-2	18	1	5	10*
O=C(NCCN1CCC(Cc2ccccc2)CC1)C1CCCN(S(=O)(=O)c2cccs2)C1 (stereo unspecified)	1	.	.	.
O=C1CSc2ccc(C(=O)N3CCCC(C(=O)N4CCCC4)C3)cc2N1 (stereo unspecified)	2	.	.	.
O=C(COc1ccc(/C=N/NC(=O)c2ccncc2)cc1)Nc1cccc([N+](=O)[O-])c1	3	6	2	16*
Oc1cccc2cc3cccc(O)c3c(O)c12	.	7	70*	-1
CN1C(=O)c2cc(NC(=O)Nc3ccccc3)ccc2OC[C@H]2O[C@@H](CC(=O)NCc3ccc(-c4ccccc4)cc3)CC[C@@H]21	17	.	.	.
NS(=O)(=O)c1ccc(NC(=O)Nc2ccc(C(F)(F)F)cc2)cc1	15	23	-6	20*
O=S1(=O)c2c(NCc3ccco3)cccc2Oc2ccccc2CN1Cc1cn(Cc2ccc(Cl)cc2)nn1	15	.	.	.
CN(c1ccc(OCc2nnc(-c3ccccc3)o2)cc1)S(=O)(=O)c1ccccc1	-2	7	-2	20*
Cc1ccc(SCCC(=O)Nc2ccccc2C(=O)NC(C)C)cc1	-5	14	-5	14*
Cc1ccc(/C=N/NC(=O)c2nnn(-c3nonc3N)c2CN(C)c2ccccc2)s1	8	32	22	18*
CC(=O)Nc1ccc(NC(=O)CSc2nnc(CC(C)O)n2-c2ccccc2)cc1 (stereo unspecified)	-5	-9	-3	1
COP(=O)(OC)C(Nc1ccc(C)cc1)c1ccc([N+](=O)[O-])cc1 (stereo unspecified)	-5	-4	-4	15*
O=c1c2ccccc2nc2sc(Nc3ccc(F)cc3)nn12	4	-12	-2	-4
COC(=O)c1cc(-c2cc3ccccc3o2)c(=O)n2c1CCC2	4	.	.	.
C=CCn1c(COc2ccccc2)nnc1SCC(=O)c1ccc(-c2ccccc2)cc1	12	.	.	.
COCCn1c(=NC(=O)c2ccc(S(=O)(=O)N3CCOCC3)cc2)sc2cc(S(N)(=O)=O)ccc21	16	4	5	-8
COc1ccc(C(=O)NCC2CCCO2)cc1 (stereo unspecified)	4	-10	3	12*
Cc1ccc(C(=O)NCCSc2ccc(Cl)cc2)cc1[N+](=O)[O-]	0	40	-10	0
O=C(/C=C/c1ccccc1)Nc1cccc(C(=O)NCCCCc2ccccc2)c1	12	12	-1	27*
Cc1cc(C(=O)N/N=C/c2ccc(-c3cccc([N+](=O)[O-])c3)o2)n[nH]1	0	-1	5	3
CN1CCN(C(c2ccc(Cl)cc2)c2cc(Cl)c3cccnc3c2O)CC1 (stereo unspecified)	7	7	16	34*
COC(=O)c1cc(NC(=O)CC2SC(=Nc3ccccc3)N(CCc3c[nH]c4ccccc34)C2=O)cc(C(=O)OC)c1 (stereo unspecified)	18	28	26	23*
COc1ccc(C(=O)c2c(N)sc3c2CCN(C(=O)OC(C)(C)C)C3)cc1	10	-18	6	13*
N#Cc1ccc(/C=C2\CC3(OC(=O)C4CCCC4)CCCN2C3)cc1 (stereo unspecified)	2	.	.	.
SMILES	rCAG RNA binder	FAS TE block	NadD inh	GRIN3A LBD mod
Cc1nn(-c2nc3ccccc3s2)c(N)c1-c1ccccc1	1	24	-7	-11
Cc1cc2c(nc1C)CCCN2Cc1ccccc1C(F)(F)F	3	.	.	.
COc1ccc(Cn2ccc3ccc(-c4ccc5ccn(C(=O)c6ccccc6C)c5c4)cc32)cc1	8	.	.	.
O=C(c1ccc(N2CCCC2)c([N+](=O)[O-])c1)N1CCN(S(=O)(=O)c2ccccc2)CC1	-4	7	-3	2
C=CCN(Cc1nc(-c2ccccc2)no1)C(=O)c1ccoc1C	-6	4	-6	14*
Nc1ccccc1SCC(=O)Nc1nc(-c2ccccc2)cs1	1	9	1	11*
O=C(CCc1ccccc1Cl)Nc1cc(S(=O)(=O)N2CCOCC2)ccc1N1CCCC1	0	5	3	-2
OC(CNCc1ccco1)Cn1c2ccc(Br)cc2c2cc(Br)ccc21 (stereo unspecified)	9	22	13	24*
O=C(NCCN1CCC(Cc2ccccc2)CC1)C1CCCN(S(=O)(=O)c2ccc(Br)s2)C1 (stereo unspecified)	4	.	.	.

Bioassay records from PubChem.
